This is an account of results in PubChem BioAssay (NCI).

Among the test systems are DU-145 prostate; K-562 leukemia; MALME-3M melanoma; MDA-MB-231 breast; RXF 393 renal; SF-268 CNS; SF-295 CNS; SF-539 CNS; UACC-257 melanoma; M14 melanoma; HCT-15 colon; HT29 colon; SNB-75 CNS; SNB-19 CNS; U251 CNS; PC-3 prostate; SK-MEL-5 melanoma; UACC-62 melanoma; LOX IMVI melanoma; SK-MEL-28 melanoma.
Holding throughout (test): NCI-60 one-dose screen, 48 h (100 = growth as untreated, 0 = no growth, -100 = all killed)
Common to all, as to settings: 10 µM unless noted

SMILES strings stand for the structures. About 83,000 compounds went through this panel and 20% of them were active in at least one assay; those are over-represented in the sample as a whole.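 The test compound was applied at a single concentration to cells in 96-well plates for 48 hours, and percent growth was recorded.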 A number with no mark means an inactive call. The source made the active and inactive calls. How the source made its calls: active means growth percent below 10; inactive means the rest.

Consider `CC1(C)S[C@@H]2[C@H](NC(=O)[C@H](C(=O)O)c3cccs3)C(=O)N2[C@H]1C(=O)O`, for which the growth in the experiment with DU-145 prostate was 123%; in the experiment on K-562 leukemia, 105%; in the experiment with MALME-3M melanoma it was 103%; in the experiment with MDA-MB-231 breast it was 126%; with RXF 393 renal it was 116%; in the experiment on SF-268 CNS it was 110%. Further, the growth in the experiment on SF-295 CNS is 98.4%; in the experiment on SF-539 CNS it was 100%; in the experiment with UACC-257 melanoma it was 96.2%; in the experiment with M14 melanoma, 102%; in the experiment with HCT-15 colon, 98.7%; in the experiment on HT29 colon it was 102%. The growth was 104% in the experiment on SNB-75 CNS; 105% in the experiment with SNB-19 CNS; 94.4% in the experiment on U251 CNS; 99.2% with PC-3 prostate; 106% in the experiment with SK-MEL-5 melanoma; 102% in the experiment on UACC-62 melanoma. In addition, the figures for the growth in the experiment with LOX IMVI melanoma and in the experiment with SK-MEL-28 melanoma were 99.4% and 116%, respectively.
As for `CSc1nc(N)c(N=Nc2ccc(S(=O)(=O)Nc3nnc(C)s3)cc2)c(=O)[nH]1`, the growth is 101% in the experiment with DU-145 prostate; 138% in the experiment on K-562 leukemia; 109% in the experiment with MALME-3M melanoma; 103% in the experiment with MDA-MB-231 breast; 110% in the experiment on RXF 393 renal; 101% in the experiment on SF-268 CNS. In addition, the growth in the experiment with SF-295 CNS is 133%; in the experiment with SF-539 CNS it was 109%; in the experiment on UACC-257 melanoma, 117%; with M14 melanoma, 101%; with HCT-15 colon it was 109%; in the experiment with HT29 colon, 104%. Besides, the growth with SNB-75 CNS is 107%; with SNB-19 CNS it was 103%; in the experiment with U251 CNS it was 119%; in the experiment with PC-3 prostate, 97.5%; in the experiment with SK-MEL-5 melanoma, 104%; in the experiment with UACC-62 melanoma, 94.3%. Moreover, the values for the growth in the experiment on LOX IMVI melanoma and in the experiment with SK-MEL-28 melanoma were 118% and 108%, respectively.
Consider `CCCCNC(=O)NS(=O)(=O)Cc1ccccc1`, for which the growth is 111% in the experiment on DU-145 prostate; 99.7% in the experiment on K-562 leukemia; 117% in the experiment on MALME-3M melanoma; 127% in the experiment on MDA-MB-231 breast; 124% in the experiment with RXF 393 renal; 107% in the experiment on SF-268 CNS. The growth in the experiment with SF-295 CNS is 116%; in the experiment with SF-539 CNS, 101%; in the experiment with UACC-257 melanoma, 104%; in the experiment on M14 melanoma, 106%; in the experiment on HCT-15 colon, 109%; in the experiment on HT29 colon, 114%. Further, the growth in the experiment with SNB-75 CNS is 95.3%; in the experiment on SNB-19 CNS, 114%; in the experiment on U251 CNS, 96.4%; in the experiment with PC-3 prostate, 102%; with SK-MEL-5 melanoma, 107%; with UACC-62 melanoma, 104%. Besides, the growth in the experiment with LOX IMVI melanoma is 107%; with SK-MEL-28 melanoma it was 108%.
`COc1ccc(-c2cc(-c3ccccc3)nc(NCCNc3ccnc4cc(Cl)ccc34)n2)cc1`: the growth is -73.8% (active) in the experiment with DU-145 prostate; -47.1% (active) with K-562 leukemia; -77.1% (active) in the experiment on MALME-3M melanoma; -89.8% (active) in the experiment on MDA-MB-231 breast; -87% (active) in the experiment on RXF 393 renal; -40.1% (active) in the experiment on SF-268 CNS. Also, the growth in the experiment with SF-295 CNS was -75.4% (active); with SF-539 CNS, -81.7% (active); with UACC-257 melanoma it was -78.8% (active); in the experiment on M14 melanoma, -78.7% (active); in the experiment with HCT-15 colon, -81% (active); in the experiment with HT29 colon it was -48.8% (active). Moreover, the growth in the experiment with SNB-75 CNS is -68.3% (active); in the experiment with SNB-19 CNS, -83.7% (active); in the experiment with U251 CNS it was -84.3% (active); with PC-3 prostate, -81.8% (active); in the experiment on SK-MEL-5 melanoma, -97.6% (active); with UACC-62 melanoma it was -89.9% (active). Also, the growth in the experiment on LOX IMVI melanoma is -79% (active); in the experiment with SK-MEL-28 melanoma, -92.8% (active).
In the case of `O=C1Nc2ccccc2/C1=C/C(=O)c1ccc(N2CCCC2)cc1`, the growth with DU-145 prostate was 12.3%; with K-562 leukemia it was 14.3%; in the experiment with MALME-3M melanoma, 39.3%; in the experiment with MDA-MB-231 breast, 47.2%; in the experiment on RXF 393 renal it was 20.6%; with SF-268 CNS, 21.9%. Also, the growth was 68.8% with SF-295 CNS; 4.58% (active) in the experiment on SF-539 CNS; 78.1% in the experiment with UACC-257 melanoma; 108% with M14 melanoma; 23.1% in the experiment on HCT-15 colon; -9.76% (active) in the experiment with HT29 colon. Further, the growth in the experiment with SNB-75 CNS was 23.3%; in the experiment with SNB-19 CNS, 57.2%; in the experiment with U251 CNS it was 4.98% (active); in the experiment with PC-3 prostate, 38.2%; with SK-MEL-5 melanoma, 65.2%; in the experiment with UACC-62 melanoma, 34.5%. In addition, the growth in the experiment with LOX IMVI melanoma was -17% (active); in the experiment with SK-MEL-28 melanoma, 76.5%.
For the compound `CCOC(=O)c1nn(C2CCCCO2)c2ccc(NC(=O)CN3CCCC3)cc12` (stereo not given), the growth in the experiment on DU-145 prostate was 104%; in the experiment with K-562 leukemia, 100%; in the experiment on MALME-3M melanoma it was 102%; in the experiment on MDA-MB-231 breast, 104%; in the experiment with RXF 393 renal, 133%; with SF-268 CNS, 93%. Further, the growth in the experiment with SF-295 CNS is 98.5%; in the experiment with SF-539 CNS, 95.7%; in the experiment on UACC-257 melanoma it was 91.3%; in the experiment on M14 melanoma it was 98.2%; in the experiment on HCT-15 colon, 106%; in the experiment with HT29 colon it was 111%. The growth in the experiment with SNB-75 CNS is 79%; in the experiment on SNB-19 CNS, 95.8%; in the experiment with U251 CNS it was 94.8%; in the experiment on PC-3 prostate, 107%; in the experiment with SK-MEL-5 melanoma it was 103%; with UACC-62 melanoma, 98.5%. Moreover, the growth in the experiment with LOX IMVI melanoma was 97.3%; in the experiment with SK-MEL-28 melanoma, 105%.
For the compound `CCOC(=O)c1sc2nc(-c3cc(OC)c(OC)c(OC)c3)nc(N3CCOCC3)c2c1C`, the growth in the experiment with DU-145 prostate is 48.3%; with K-562 leukemia, 24.2%; with MALME-3M melanoma, 9.78% (active); in the experiment on MDA-MB-231 breast, 44.9%; in the experiment on RXF 393 renal it was 32.3%; with SF-268 CNS it was 40.1%. Besides, the growth was 40.3% in the experiment with SF-295 CNS; 50.4% with SF-539 CNS; 51.7% in the experiment on UACC-257 melanoma; 38.4% in the experiment with M14 melanoma; 29.1% in the experiment on HCT-15 colon; 40.6% in the experiment with HT29 colon. The growth with SNB-75 CNS was 56.2%; with SNB-19 CNS, 53.2%; in the experiment on U251 CNS, 36.2%; in the experiment on PC-3 prostate, 14.2%; in the experiment on SK-MEL-5 melanoma, 2.9% (active); in the experiment with UACC-62 melanoma it was 15.7%. The growth in the experiment on LOX IMVI melanoma was 45.1%; in the experiment on SK-MEL-28 melanoma, 42.2%.
